Measurements published in PubChem BioAssay (NCATS).
Inconclusive results are not listed. Where a call stands in place of a potency, no number is given. Active and inactive are the calls of the source. Calls come from the whole dose curve; as a rule, active = well fitted cell-killing curve with a large enough effect; inconclusive = small, poorly fitted or top-dose-only effect, or effect the other way; inactive = no such curve, though single readings can be large or run the other way.

Test: qHTS assay to identify small molecule inhibitors of chordoma cells - UCH-1 (AID 1259355); note: nearly all actives have a fitted effect of over 55% in size
Conditions: UCH-1 chordoma viability, CellTiter-Glo, 48 h, combination, with auranofin plus four topoisomerase inhibitors; series mostly up to 46.1 µM
In short: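 Seed 800 cells per well; incubate overnight at 37 C, 5% CO2. Add test compounds (15 concentrations), then the auranofin–topoisomerase-agent combination. Incubate 48hr, add CellTiter-Glo, wait 30min, read luminescence.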

SMILES	Potency
O=C(O)c1cc(-c2ccccc2)nc2ccccc12	inactive
CCCNC(=O)NS(=O)(=O)c1ccc(Cl)cc1	inactive
CN(C)CCC(c1ccccc1)c1ccccn1 (stereo not given)	inactive
CCN(CC)C(=O)c1ccc(O)c(OC)c1	inactive
C[N+](C)(C)CCCCCC[N+](C)(C)C	inactive
COC(=O)[C@@H]1[C@H]2C[C@H]3c4[nH]c5ccccc5c4CCN3C[C@@H]2CC[C@@H]1O	inactive
CC(=O)N[C@@H](CS)C(=O)O	inactive
CCN(CC)CCOC(=O)c1ccc(N)cc1	inactive
OC[C@@H](O)[C@H](O)[C@H](O)[C@@H](O)CO	inactive
Cc1cccc(C)c1OCC(C)N (stereo not given)	inactive
CC1=C(/C=C/C(C)=C/C=C/C(C)=C/C(=O)Nc2ccc(O)cc2)C(C)(C)CCC1	inactive
COc1ccccc1N1CCN(CCCNc2cc(=O)n(C)c(=O)n2C)CC1	inactive
NC(N)=Nc1nc(CSCC/C(N)=N/S(N)(=O)=O)cs1	inactive
CC(=O)CCCCn1c(=O)c2c(ncn2C)n(C)c1=O	inactive
C[N+]1(C)[C@@H]2CC(OC(=O)[C@H](CO)c3ccccc3)C[C@H]1[C@H]1O[C@@H]12 (stereo not given in full)	inactive
O=C(O)Cc1cccc2ccccc12	inactive
O=c1[nH]cnc2c1ncn2[C@H]1CC[C@@H](CO)O1	inactive
C[C@@H](O)[C@H]1C(=O)N2C(C(=O)O)=C(S[C@@H]3CN[C@H](C(=O)N(C)C)C3)[C@H](C)[C@H]12	inactive
CC(C)NCC(O)COc1cccc2[nH]ccc12 (stereo not given)	inactive
O=C(NCCN1CCOCC1)c1ccc(Cl)cc1	inactive
